Measurements published in PubChem BioAssay (NCATS).
Values without a mark were called inactive. Records with an inconclusive call do not appear. Activity calls are given as the source filed them. Unless noted, calls come from the whole dose curve; as a rule, active = well fitted curve in the direction sought with a large enough effect; inconclusive = small, poorly fitted or top-dose-only effect, or another doubt; inactive = no such curve, though single readings can be large; an effect the other way counts as inactive or inconclusive.

How the values were obtained:
[1] = target: Lysosomal acid glucosylceramidase (Homo sapiens) (UniProt P04062); assay: Glucocerebrosidase-p2 (AID 348; in the data active = potency below about 10 µM; note: potency is the fitted concentration of half-maximal effect); details: purified GBA, blue fluorogenic substrate, 40 min
Lysosomal acid glucosylceramidase (Homo sapiens), sequence (P04062 whole entry, looked up): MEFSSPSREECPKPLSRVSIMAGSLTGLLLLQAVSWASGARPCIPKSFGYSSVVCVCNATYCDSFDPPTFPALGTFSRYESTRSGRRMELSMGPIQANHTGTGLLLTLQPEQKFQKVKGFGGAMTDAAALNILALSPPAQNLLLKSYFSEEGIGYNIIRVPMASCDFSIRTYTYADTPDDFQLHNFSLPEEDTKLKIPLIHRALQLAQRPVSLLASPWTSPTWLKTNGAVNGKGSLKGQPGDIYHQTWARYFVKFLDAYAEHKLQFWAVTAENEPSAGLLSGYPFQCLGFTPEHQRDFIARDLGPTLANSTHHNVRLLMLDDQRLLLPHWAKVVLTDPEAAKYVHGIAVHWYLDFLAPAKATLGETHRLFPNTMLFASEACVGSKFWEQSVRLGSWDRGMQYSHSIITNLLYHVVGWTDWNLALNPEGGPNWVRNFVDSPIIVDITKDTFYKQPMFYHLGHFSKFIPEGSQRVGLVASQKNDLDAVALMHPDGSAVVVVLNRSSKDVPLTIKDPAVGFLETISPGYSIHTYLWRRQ
Outline: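 Compounds titrated from 0.6 nM upwards against 0.2 nM enzyme in pH 5.9 citric acid/KH2PO4, taurocholate, tween-20; blue fluorogenic substrate 80 uM, 40 min room temperature, stopped and read Ex 365/Em 440 for AC50.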

[2] = AP1 Signaling Pathway (AID 357; active = well fitted curve in either direction with a large enough effect, not every such curve was filed as active;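 note: ME-180 reporter cells stimulated with EGF at its EC50 level; % is set by controls: 0 for no effect and ±100 for the full control effect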); details: ME-180 AP-1-bla reporter, EGF-induced, beta-lactamase ratio, 5 h; at 7.69 µM (top of the series) unless noted
Outline: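 AP-1-bla ME-180 cells, Opti-MEM + 0.5% dialyzed FBS, plated overnight 37 °C. Cpd titration + EC50 EGF, 5 h 37 °C. CCF4 2.5 h RT; ex 405, em 460/530 ratio → %activity, AC50.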

[3] = target: Cytochrome P450 1A2 (Homo sapiens) (UniProt P05177); assay: p450-cyp1a2 (AID 410; calls by dose curve; note: potency is the fitted concentration of half-maximal effect); details: recombinant CYP1A2, luciferin-ME demethylation, luminescence; series mostly up to 57 µM
Cytochrome P450 1A2 (Homo sapiens), sequence (P05177 whole entry, looked up): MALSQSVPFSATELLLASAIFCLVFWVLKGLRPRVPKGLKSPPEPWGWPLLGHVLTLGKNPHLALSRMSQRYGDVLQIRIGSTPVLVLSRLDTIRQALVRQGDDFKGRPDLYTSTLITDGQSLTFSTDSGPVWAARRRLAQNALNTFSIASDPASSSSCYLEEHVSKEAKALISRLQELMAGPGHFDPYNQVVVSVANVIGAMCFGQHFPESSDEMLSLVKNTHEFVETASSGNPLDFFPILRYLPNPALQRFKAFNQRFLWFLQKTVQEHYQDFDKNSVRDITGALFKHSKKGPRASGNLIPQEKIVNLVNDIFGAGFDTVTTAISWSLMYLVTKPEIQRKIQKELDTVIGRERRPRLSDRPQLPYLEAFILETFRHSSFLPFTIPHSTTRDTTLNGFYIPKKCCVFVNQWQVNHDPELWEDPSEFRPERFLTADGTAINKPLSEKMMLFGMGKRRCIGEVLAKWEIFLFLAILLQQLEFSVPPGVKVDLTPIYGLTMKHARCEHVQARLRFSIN
Outline: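 20nM CYP1A2 with 100uM Luciferin-ME (at Km) in 100mM KPO4; compound preincubated 10 min, NADPH regeneration added, 60 min at room temperature. Luciferin quantified by luminescence after detection reagent; normalized to 57 uM furafylline.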

[4] = NFAT Signaling Pathway (AID 444; active = well fitted curve in either direction with a large enough effect, not every such curve was filed as active;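 note: carbachol stimulus at about its EC50 of 1 µM final; % is set by controls: 0 for no effect and ±100 for the full control effect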); details: Jurkat NFAT-bla M1, carbachol, beta-lactamase ratio, 5 h; at 7.69 µM (top of the series) unless noted
Outline: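 Read-out: CCF4 FRET ratio (460 nm/530 nm) after 1 h RT dye loading, used for %activity and AC50 from titration series. Cells: Jurkat NFAT-β-lactamase/M1 line, treated with compound plus 1 uM carbachol for 5 h, 37 °C.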

[5] = Stat Signaling Pathway (AID 446; active = well fitted curve in either direction with a large enough effect, not every such curve was filed as active;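 note: ME-180 cervical cancer cells given 40 pM IL-6 alongside compound; SIE-controlled beta-lactamase reporter measured as 460/530 nm FRET emission ratio; % is set by controls: 0 for no effect and ±100 for the full control effect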); details: ME-180 SIE beta-lactamase reporter, IL-6 stimulated, 5 h; at 7.69 µM (top of the series) unless noted
Outline: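 Screening format detects activators and inhibitors alike: ME-180 SIE-bla cells stimulated at 40 pM IL-6 for 5 hrs with compound, then dual-emission beta-lactamase read at 405 nm excitation.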

[6] = target: Glucocorticoid receptor (Homo sapiens) (UniProt P04150); assay: GR-GFP Redistribution (AID 450;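 active = compounds whose dose series gives a full or clear partial fitted curve of increased nuclear translocation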; note: potency is the fitted concentration of half-maximal effect); details: U2OS GR-GFP nuclear translocation, laser cytometry, 2 h
Glucocorticoid receptor (Homo sapiens), sequence (P04150 whole entry, looked up, the tested form may be a part): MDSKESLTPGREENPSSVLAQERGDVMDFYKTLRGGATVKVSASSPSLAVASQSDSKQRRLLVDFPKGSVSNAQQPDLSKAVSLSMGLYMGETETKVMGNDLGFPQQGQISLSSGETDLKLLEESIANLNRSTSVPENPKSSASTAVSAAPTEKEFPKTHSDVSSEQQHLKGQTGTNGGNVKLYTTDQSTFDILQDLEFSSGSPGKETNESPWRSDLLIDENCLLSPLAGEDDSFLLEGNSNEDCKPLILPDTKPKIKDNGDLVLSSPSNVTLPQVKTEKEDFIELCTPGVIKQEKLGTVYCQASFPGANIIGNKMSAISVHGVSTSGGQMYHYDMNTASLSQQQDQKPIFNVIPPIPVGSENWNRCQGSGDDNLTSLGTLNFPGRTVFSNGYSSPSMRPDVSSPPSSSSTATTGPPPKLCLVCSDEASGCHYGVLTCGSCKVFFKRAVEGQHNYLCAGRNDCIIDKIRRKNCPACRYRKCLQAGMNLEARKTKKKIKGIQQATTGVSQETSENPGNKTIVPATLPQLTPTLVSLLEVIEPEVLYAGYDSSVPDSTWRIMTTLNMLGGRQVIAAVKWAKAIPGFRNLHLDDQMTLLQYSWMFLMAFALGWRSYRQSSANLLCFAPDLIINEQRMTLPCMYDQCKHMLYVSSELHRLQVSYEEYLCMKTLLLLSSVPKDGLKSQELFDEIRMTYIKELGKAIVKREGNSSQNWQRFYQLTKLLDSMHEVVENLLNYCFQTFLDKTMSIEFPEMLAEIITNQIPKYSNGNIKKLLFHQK

[7] = target: Glucocorticoid receptor (Homo sapiens) (UniProt P04150); assay: GR-EFC Redistribution (AID 451; calls by dose curve; note: potency is the fitted concentration of half-maximal effect); details: CHO-K1 GR-EFC translocation, beta-gal luminescence, 2 h
Outline: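 Translocation of GR-ED fusion to nuclear EA restores b-gal, read by luminescence after 1 h room-temperature detection. Engineered CHO-K1 biosensor cells, 1,000/well, exposed 2 h at 37 C to titrations up to 46 uM final.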

[8] = target: Mitogen-activated protein kinase 10 (Mus musculus) (UniProt Q61831); assay: JNK3 AlphaScreen Assay (AID 530; active = well fitted curve in either direction with a large enough effect, not every such curve was filed as active;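 note: kinase came from lysate of stimulated human HepG2 cells; signal reports phosphorylation of biotinylated GST-cJun 1-79 at Ser73 with 10 µM ATP; % is set by controls: 0 for no effect and ±100 for the full control effect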); details: JNK3 lysate, c-Jun phosphorylation; series mostly up to 57.1 µM
Outline: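 Compound titrations were preincubated 15 minutes at room temperature with substrate, antibody and pre-activated JNK3-containing HepG2 lysate. Reactions were started with 10 uM ATP and stopped with EDTA-containing bead buffer for AlphaScreen detection.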

[9] = target: 3',5'-cyclic-AMP phosphodiesterase 4B (Homo sapiens) (UniProt Q07343); assay: qHTS Assay for Inhibitors of PDE-IV (AID 607; active = well fitted activation curve with a large enough effect in the main read-out, with a control signal flat, not every such curve was filed as active; note: % of control where 0% means no effect); details: HEK293 ACTOne CNG channel cells, membrane potential fluorescence; series mostly up to 22.9 µM
3',5'-cyclic-AMP phosphodiesterase 4B (Homo sapiens), sequence (Q07343 whole entry, looked up): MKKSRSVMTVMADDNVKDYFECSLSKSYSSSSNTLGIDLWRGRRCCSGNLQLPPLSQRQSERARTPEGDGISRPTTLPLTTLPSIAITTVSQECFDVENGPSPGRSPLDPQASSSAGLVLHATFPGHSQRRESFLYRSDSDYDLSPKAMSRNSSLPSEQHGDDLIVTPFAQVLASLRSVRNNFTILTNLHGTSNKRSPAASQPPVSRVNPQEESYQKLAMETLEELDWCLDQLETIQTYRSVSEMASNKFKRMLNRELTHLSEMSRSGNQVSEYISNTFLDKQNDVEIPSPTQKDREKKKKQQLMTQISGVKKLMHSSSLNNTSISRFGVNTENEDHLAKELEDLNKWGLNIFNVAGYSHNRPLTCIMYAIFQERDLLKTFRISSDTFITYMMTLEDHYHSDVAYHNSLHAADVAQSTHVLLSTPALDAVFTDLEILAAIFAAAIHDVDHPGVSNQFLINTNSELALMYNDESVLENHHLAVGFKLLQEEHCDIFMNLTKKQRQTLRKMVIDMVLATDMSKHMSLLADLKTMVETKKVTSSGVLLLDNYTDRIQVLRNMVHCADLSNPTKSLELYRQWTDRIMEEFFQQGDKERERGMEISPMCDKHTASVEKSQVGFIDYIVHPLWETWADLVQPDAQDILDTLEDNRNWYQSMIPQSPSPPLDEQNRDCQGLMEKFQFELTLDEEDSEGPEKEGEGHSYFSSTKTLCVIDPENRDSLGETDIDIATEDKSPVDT
Outline: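 The readout is membrane depolarisation from a cAMP-sensing CNG channel, detected with a potential dye at ex 535/em 590. Cells were HEK293-derived (endogenous PDE-IV) at 1000 cells/well, titrated up to 22.9 uM final.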

[10] = target: Cytochrome P450 3A4 (Homo sapiens) (UniProt P08684); assay: qHTS Assay for Activators of Cytochrome P450 3A4 (AID 885); details: recombinant CYP3A4, Luciferin-PPXE luminescence, 60 min; series mostly up to 57.1 µM; note: nearly all actives have a fitted effect of over 65% in size
Cytochrome P450 3A4 (Homo sapiens), sequence (P08684 whole entry, looked up): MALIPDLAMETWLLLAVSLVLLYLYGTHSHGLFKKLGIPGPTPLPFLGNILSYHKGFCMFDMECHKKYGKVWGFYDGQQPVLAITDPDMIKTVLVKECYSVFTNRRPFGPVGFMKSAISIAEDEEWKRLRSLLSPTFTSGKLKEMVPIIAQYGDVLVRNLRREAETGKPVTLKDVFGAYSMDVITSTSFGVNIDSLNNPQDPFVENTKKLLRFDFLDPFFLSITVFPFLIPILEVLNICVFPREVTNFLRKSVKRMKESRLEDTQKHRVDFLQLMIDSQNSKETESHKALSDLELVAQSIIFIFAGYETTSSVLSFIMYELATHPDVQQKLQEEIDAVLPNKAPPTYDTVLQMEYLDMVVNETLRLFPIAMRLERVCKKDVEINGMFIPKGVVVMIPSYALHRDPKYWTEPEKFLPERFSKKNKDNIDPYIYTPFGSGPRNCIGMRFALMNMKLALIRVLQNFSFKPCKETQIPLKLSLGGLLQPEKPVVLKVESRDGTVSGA
Outline: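 Steps: enzyme/substrate mix dispensed; compound added, 10 min RT; NADPH regeneration solution added, 60 min RT; luciferin detection buffer stops reaction; 20 min later luminescence measured.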

[11] = target: Dual specificity protein kinase CLK4 (Homo sapiens) (UniProt Q9HAZ1); assay: qHTS Assay for Inhibitors of CDC-like Kinase 4 (Kinase-Glo Assay) (AID 1770); details: recombinant Clk4, Kinase-Glo ATP depletion luminescence; series mostly up to 66.7 µM; note: nearly all actives have a fitted effect of over 65% in size; note: potency is the fitted concentration of half-maximal effect
Dual specificity protein kinase CLK4 (Homo sapiens), sequence (Q9HAZ1 whole entry, looked up): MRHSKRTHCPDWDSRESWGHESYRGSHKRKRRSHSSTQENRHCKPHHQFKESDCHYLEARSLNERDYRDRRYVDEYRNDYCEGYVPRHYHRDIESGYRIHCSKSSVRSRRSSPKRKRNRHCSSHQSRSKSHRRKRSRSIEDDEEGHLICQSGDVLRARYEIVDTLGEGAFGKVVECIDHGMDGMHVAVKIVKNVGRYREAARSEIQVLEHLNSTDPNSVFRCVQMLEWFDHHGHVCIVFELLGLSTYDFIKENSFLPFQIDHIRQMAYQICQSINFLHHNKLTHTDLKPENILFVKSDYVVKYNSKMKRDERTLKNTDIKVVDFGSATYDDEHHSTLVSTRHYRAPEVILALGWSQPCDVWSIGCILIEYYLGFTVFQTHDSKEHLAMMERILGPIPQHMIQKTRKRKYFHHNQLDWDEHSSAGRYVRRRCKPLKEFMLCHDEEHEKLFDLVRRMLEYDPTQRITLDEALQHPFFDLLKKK
Outline: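 Substrate mix (RS peptide 100 uM, ATP 1 uM) dispensed, compound pinned in, then Clk4 added to 25 nM final. Incubated 4.5 h at RT; Kinase-Glo reagent added, luminescence read after 5 min.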

[12] = target: Dual specificity protein kinase CLK4 (Homo sapiens) (UniProt Q9HAZ1); assay: qHTS Assay for Inhibitors of CDC-like Kinase 4 (ADP-Glo Assay) (AID 1771); details: recombinant CLK4, ADP-Glo luminescence; series mostly up to 80 µM; note: nearly all actives have a fitted effect of over 70% in size; note: potency is the fitted concentration of half-maximal effect
Outline: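 25 nM Clk4 with 100 uM RS repeat peptide and 1 uM ATP (final) in buffer with 2 mM MgCl2, 0.5 mM EGTA, 2.5 mM DTT, 0.01% Triton X-100; 1 h at room temperature; ADP-Glo luminescence for ADP formed.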

[13] = target: Dual specificity protein kinase CLK4 (Homo sapiens) (UniProt Q9HAZ1); assay: qHTS Assay for Inhibitors of CDC-like Kinase 4 (ADP-FP Assay) (AID 1795); details: Transcreener ADP fluorescence polarization; series mostly up to 50 µM; note: nearly all actives have a fitted effect of over 60% in size; note: potency is the fitted concentration of half-maximal effect
Outline: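 Clk4 6.25 nM; RS peptide 100 uM; ATP 1 uM; 25 mM Tris pH 7.5, 10 mM MgCl2; 1 h reaction. ADP detected via antibody/orange tracer FP displacement; TG003 positive control.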

[14] = target: Ubiquitin carboxyl-terminal hydrolase 1 (Homo sapiens) (UniProt O94782); assay: Inhibitors of USP1/UAF1: Pilot qHTS (AID 504865); details: purified USP1/UAF1, Ub-rhodamine cleavage fluorescence; series mostly up to 54.9 µM;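 note: rhodamine fluorescence freed from ubiquitin-rhodamine substrate followed over time; top concentration of the series differs between compounds; % is set by controls: 0 for no effect and ±100 for the full control effect; nearly all actives have a fitted effect of over 35% in size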
Ubiquitin carboxyl-terminal hydrolase 1 (Homo sapiens), sequence (O94782 whole entry, looked up): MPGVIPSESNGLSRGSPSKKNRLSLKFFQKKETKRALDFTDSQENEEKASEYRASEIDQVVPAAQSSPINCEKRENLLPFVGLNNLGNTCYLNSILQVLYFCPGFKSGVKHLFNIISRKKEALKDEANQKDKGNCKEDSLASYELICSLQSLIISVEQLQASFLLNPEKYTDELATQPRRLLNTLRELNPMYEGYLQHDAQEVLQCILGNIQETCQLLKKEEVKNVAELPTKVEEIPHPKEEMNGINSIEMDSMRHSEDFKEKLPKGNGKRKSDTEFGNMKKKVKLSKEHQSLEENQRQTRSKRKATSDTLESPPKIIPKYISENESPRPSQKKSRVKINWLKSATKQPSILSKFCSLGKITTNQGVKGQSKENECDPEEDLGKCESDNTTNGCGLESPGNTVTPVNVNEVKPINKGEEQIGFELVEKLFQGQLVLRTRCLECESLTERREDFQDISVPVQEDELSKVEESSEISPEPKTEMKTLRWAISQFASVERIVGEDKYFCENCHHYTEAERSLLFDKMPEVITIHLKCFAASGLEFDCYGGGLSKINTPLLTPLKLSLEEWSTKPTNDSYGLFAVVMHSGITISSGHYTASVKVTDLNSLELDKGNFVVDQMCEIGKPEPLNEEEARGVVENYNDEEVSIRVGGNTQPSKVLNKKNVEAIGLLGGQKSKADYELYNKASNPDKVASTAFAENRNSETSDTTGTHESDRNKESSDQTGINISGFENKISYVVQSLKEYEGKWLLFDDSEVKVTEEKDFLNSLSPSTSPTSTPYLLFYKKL
Outline: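 In 50mM HEPES pH 7.8 containing 0.5mM EDTA, 1mM TCEP, 0.1 mg/ml BSA and 0.01% Tween-20, 1nM USP1/UAF1 is exposed to compound for 15 min, then Ub-Rho (150nM final) is added and fluorescence is read over time.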

[15] = Primary qHTS for small molecule stabilizers of the endoplasmic reticulum resident proteome: Secreted ER Calcium Modulated Protein (SERCaMP) assay (AID 1508630); details: SH-SY5Y GLuc-SERCaMP (Gaussia luciferase released on ER calcium loss) secretion, thapsigargin, luminescence; series mostly up to 38.4 µM; note: % is set by controls: 0 for no effect and ±100 for the full control effect
Outline: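 GLuc-SERCaMP-expressing SH-SY5Y cells, pretreated 16 h with compound, are challenged with thapsigargin to empty ER calcium stores; after 4 h, coelenterazine is added directly to the medium and luminescence is imaged.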

[16] = target: Cytochrome P450 2D6 (Homo sapiens) (UniProt P10635); assay: qHTS Assay for Inhibitors and Substrates of Cytochrome P450 2D6 (AID 891); details: recombinant CYP2D6, luciferin-ME EGE luminescence; series mostly up to 57.1 µM; note: potency is the fitted concentration of half-maximal effect; nearly all actives have a fitted effect of over 60% in size
Cytochrome P450 2D6 (Homo sapiens), sequence (P10635 whole entry, looked up): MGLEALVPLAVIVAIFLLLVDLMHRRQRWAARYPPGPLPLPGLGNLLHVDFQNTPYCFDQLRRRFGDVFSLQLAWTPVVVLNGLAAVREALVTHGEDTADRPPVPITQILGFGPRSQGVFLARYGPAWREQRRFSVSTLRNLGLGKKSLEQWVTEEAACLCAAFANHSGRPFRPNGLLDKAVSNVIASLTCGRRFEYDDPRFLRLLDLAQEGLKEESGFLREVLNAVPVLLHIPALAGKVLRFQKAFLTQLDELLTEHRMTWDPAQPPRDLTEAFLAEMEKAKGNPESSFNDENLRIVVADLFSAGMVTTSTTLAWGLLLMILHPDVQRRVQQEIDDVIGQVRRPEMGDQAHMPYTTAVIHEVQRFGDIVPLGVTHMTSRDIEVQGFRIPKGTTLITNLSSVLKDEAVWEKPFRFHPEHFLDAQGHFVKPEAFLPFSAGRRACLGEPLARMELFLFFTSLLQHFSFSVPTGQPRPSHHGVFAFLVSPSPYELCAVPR
Outline: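 Human CYP2D6 (5 nM) with 30 uM Luciferin-ME EGE (at Km) in 100 mM KPO4, compound preincubated 10 min, then NADPH regeneration system for 60 min at room temperature. Luciferin read by luminescence; normalized to 1.43 uM quinidine.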

For `COc1ccccc1CNc1ccnc(-c2ccc(C(=O)N(C)C)cc2)n1`, which Potency [1] is on record?
Its Potency is > 11.4 µM.

What about the activity change, negative = inhibition [2] of the same molecule?
Its activity change, negative = inhibition is -10.9%.

And the Potency [3]?
The Potency was 12.6 µM (active).

What about the activity change, negative = inhibition [4] of the same molecule?
The activity change, negative = inhibition was 4.15%.

What about the activity, negative = inhibition [5] of the same molecule?
Its activity, negative = inhibition is -1.46%.

What about the Potency [6] of the same molecule?
Its Potency is > 46 µM.

What about the Potency [7] of the same molecule?
The Potency was > 46 µM.

What about the Potency [8] of the same molecule?
The Potency was “inactive”.

And the Potency [9]?
Its Potency is “inactive”.

What about the Potency [10] of the same molecule?
Its Potency is “inactive”.

What about the Potency [11] of the same molecule?
The Potency was “inactive”.

And the Potency [12]?
Its Potency is “inactive”.

And the Potency [13]?
Its Potency is “inactive”.

What about the Potency [14] of the same molecule?
The Potency was “inactive”.

What about the outcome [15] of the same molecule?
The outcome was “inactive”.

For `CN(C)c1cc(-c2cccc(NS(C)(=O)=O)c2)ncn1`, which Potency [1] is on record?
Its Potency is > 11.4 µM.

What about the activity change, negative = inhibition [2] of the same molecule?
Its activity change, negative = inhibition is 3.12%.

What about the Potency [3] of the same molecule?
Its Potency is 1.26 µM (active).

What about the activity change, negative = inhibition [4] of the same molecule?
The activity change, negative = inhibition was 18.4%.

What about the activity, negative = inhibition [5] of the same molecule?
The activity, negative = inhibition was 1.39%.

And the Potency [6]?
Its Potency is > 46 µM.

What about the Potency [7] of the same molecule?
Its Potency is > 46 µM.

And the Potency [8]?
The Potency was “inactive”.

And the Potency [10]?
The Potency was “inactive”.

And the Potency [11]?
Its Potency is “inactive”.

What about the Potency [12] of the same molecule?
The Potency was “inactive”.

And the Potency [13]?
The Potency was “inactive”.

And the Potency [14]?
Its Potency is “inactive”.

What about the outcome [15] of the same molecule?
The outcome was “inactive”.

Which Potency [1] does the source give for `Cc1cnc(CNc2ncncc2-c2ccccc2Cl)cn1` here?
Its Potency is > 11.4 µM.

And the activity change, negative = inhibition [2]?
Its activity change, negative = inhibition is -2.38%.

What about the Potency [3] of the same molecule?
The Potency was 15.8 µM (active).

What about the activity change, negative = inhibition [4] of the same molecule?
The activity change, negative = inhibition was 13.7%.

What about the activity, negative = inhibition [5] of the same molecule?
Its activity, negative = inhibition is -0.675%.

And the Potency [6]?
The Potency was > 46 µM.

And the Potency [7]?
Its Potency is > 46 µM.

What about the Potency [8] of the same molecule?
Its Potency is “inactive”.

What about the Potency [9] of the same molecule?
Its Potency is “inactive”.

And the Potency [10]?
Its Potency is “inactive”.

And the Potency [11]?
The Potency was “inactive”.

What about the Potency [12] of the same molecule?
The Potency was “inactive”.

And the Potency [13]?
Its Potency is “inactive”.

What about the Potency [14] of the same molecule?
The Potency was “inactive”.

What about the outcome [15] of the same molecule?
Its outcome is “inactive”.

For `Cc1noc(C)c1-c1nccc(N(C)C)n1`, which Potency [1] is on record?
Its Potency is > 11.4 µM.

And the activity change, negative = inhibition [2]?
Its activity change, negative = inhibition is 2.07%.

What about the Potency [3] of the same molecule?
Its Potency is 0.631 µM (active).

And the activity change, negative = inhibition [4]?
The activity change, negative = inhibition was -4.83%.

And the activity, negative = inhibition [5]?
The activity, negative = inhibition was 15.8%.

What about the Potency [6] of the same molecule?
The Potency was > 46 µM.

And the Potency [7]?
Its Potency is > 46 µM.

And the Potency [8]?
The Potency was “inactive”.

What about the Potency [10] of the same molecule?
The Potency was “inactive”.

What about the Potency [11] of the same molecule?
The Potency was “inactive”.

What about the Potency [12] of the same molecule?
The Potency was “inactive”.

And the Potency [13]?
The Potency was “inactive”.

What about the Potency [14] of the same molecule?
Its Potency is “inactive”.

And the outcome [15]?
The outcome was “inactive”.

For `CN(C)Cc1ccccc1-c1nccc(N(C)Cc2ccco2)n1`, which Potency [1] is on record?
The Potency was > 11.4 µM.

And the activity change, negative = inhibition [2]?
The activity change, negative = inhibition was -20%.

What about the Potency [3] of the same molecule?
The Potency was 7.94 µM (active).

And the activity change, negative = inhibition [4]?
Its activity change, negative = inhibition is -23.2%.

And the activity, negative = inhibition [5]?
The activity, negative = inhibition was 0.0679%.

And the Potency [6]?
The Potency was > 46 µM.

What about the Potency [7] of the same molecule?
The Potency was > 46 µM.

And the Potency [8]?
Its Potency is “inactive”.

What about the Potency [10] of the same molecule?
Its Potency is “inactive”.

What about the Potency [16] of the same molecule?
Its Potency is 0.794 µM (active).

And the Potency [11]?
Its Potency is “inactive”.

What about the Potency [12] of the same molecule?
The Potency was “inactive”.

What about the Potency [13] of the same molecule?
Its Potency is “inactive”.

What about the Potency [14] of the same molecule?
Its Potency is “inactive”.

What about the outcome [15] of the same molecule?
Its outcome is “inactive”.

For `c1nc(NC2CC2)c2cc(-c3ccoc3)ccc2n1`, which Potency [1] is on record?
Its Potency is > 11.4 µM.

And the activity change, negative = inhibition [2]?
Its activity change, negative = inhibition is -18%.

What about the Potency [3] of the same molecule?
Its Potency is 0.794 µM (active).

What about the activity change, negative = inhibition [4] of the same molecule?
Its activity change, negative = inhibition is 6.95%.

And the activity, negative = inhibition [5]?
The activity, negative = inhibition was -16.7%.

What about the Potency [6] of the same molecule?
The Potency was > 46 µM.

And the Potency [7]?
Its Potency is > 46 µM.

And the Potency [8]?
Its Potency is “inactive”.

What about the Potency [10] of the same molecule?
The Potency was “inactive”.

And the Potency [11]?
The Potency was 0.794 µM (active).

And the Potency [12]?
The Potency was 0.708 µM (active).

What about the Potency [13] of the same molecule?
Its Potency is 0.178 µM (active).

And the Potency [14]?
The Potency was “inactive”.

What about the outcome [15] of the same molecule?
The outcome was “inactive”.
